The results in this text go back to PubChem BioAssay.

“And” between values parts separate entries of the source, which are not always exact repeats. Equal entries are not always repeated. The source made the active and inactive calls. Unless noted, how the calls were made is not given here.

Experiment [1] in a line: compounds altering circadian rhythm period length – cell-based, LOPAC library, luminescence reporter (AID 2774).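 Further: values are relative to mean of DMSO wells on each plate.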 Conditions: circadian reporter cells, at 7 µM, actives lie on both sides.
Experiment [2] relates to Hepatitis C virus NS3 helicase. As to the kind of experiment: blockers of NS3h binding to ssDNA – biochemical, fluorescence polarization, LOPAC1280 library, primary screen (AID 687035; in the data active means inhibition above about 37%). Conditions: Purified HCV NS3 helicase, Cy5-dT15 ssDNA binding fluorescence polarization; stronger effect = higher value; concentration not given here. (In general: In fluorescence polarisation assays a small probe gives low polarisation when free and higher when bound to something large.)

Experiment [3] can be described thus: compounds altering Cy5-DNA-NS3h complex signal – biochemical, LOPAC1280, artefact control for HCV NS3 helicase inhibitor project (AID 687037). The following applies: Cy5-DNA-NS3h complex fluorescence interference counterscreen. For orientation: A counterscreen serves to expose hits that act by an unwanted route or on another target.
A short description of experiment [4]: blockers of cellular phospholipid synthesis – cell-based, LOPAC library, screen 4, primary screen (AID 1347384). Conditions: animal cells, phospholipid biosynthesis inhibition screen; at 10 µM.
Experiment [5] in a line: GFP-Q80 aggregate reduction, neuronal-like cells, cell-based, NGF-treated PC12, GFPQ80 (AID 1614).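 Further: lower means fewer inclusions and 0 means no inclusions at all.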 The following applies: PC12 NGF-treated GFP-polyQ80 inclusion reduction.
Experiment [6] can be described thus: P. berghei load reduction in hepatocytes – cell-based, HepG2, luciferase luminescence, HepG2 viability, primary screen (AID 624349; in the data active means parasite load remaining mostly below about 12%, no sharp cut-off; inactive means mostly above about 10%;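 further: 100% = mean of DMSO negative control wells on the same plate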). The following applies: P. berghei liver stage in HepG2, luciferase luminescence, concentration not given here; parasite load remaining: stronger effect = lower value; viability: measured here: HepG2 viability without parasites.

For the compound `CN(C)CCC=C1c2ccccc2CCc2ccccc21`, in experiment [1], the period change was 0.175 h (inactive). Besides, the inhibition (usually the relative decrease from the control value, in per cent) in experiment [2] was -5% (inactive). The fluorescence ratio (interference) in experiment [3] is 0.9 (inactive). The compound was classed as inactive in experiment [4].
The matching figures for `OCCN1CCN(CCCN2c3ccccc3Sc3ccc(Cl)cc32)CC1`: -0.035 h (inactive), -1% (inactive), 1 (inactive) and “inactive”.
The matching figures for `CN(C)CCCN1c2ccccc2CCc2ccccc21`: 0.07 h (inactive), -7% (inactive), 1 (inactive) and “inactive”.
`CCN(CC)CCNC(=O)c1ccc(N)cc1` showed an inclusion score in experiment [5] of 2. Further, the period change in experiment [1] is 0.185 h (inactive). Moreover, the inhibition in experiment [2] was -2% (inactive). Further, the fluorescence ratio (interference) in experiment [3] was 1 (inactive). In addition, the outcome in experiment [4] was inactive.
As to `CCN(CC)CCOC(=O)C1(C2CCCCC2)CCCCC1`, the period change in experiment [1] was 0.005 h (inactive). Moreover, the inhibition in experiment [2] was -4% (inactive). Further, the fluorescence ratio (interference) in experiment [3] is 1 (inactive). Also, the compound was called inactive in experiment [4].
In the case of `Cc1ccc(S(=O)(=O)NC(=O)NN2CCCCCC2)cc1`, the inclusion score in experiment [5] worked out at 2. Also, in experiment [1], the period change is 0.08 h (inactive). Also, the inhibition in experiment [2] is -1% (inactive). Besides, the fluorescence ratio (interference) in experiment [3] is 1 (inactive). Moreover, in experiment [4], the compound was called inactive.
The corresponding values for `O=C1NC(=O)C(c2ccccc2)(c2ccccc2)N1` are 2, 0.02 h (inactive), 1% (inactive), 1 (inactive) and “inactive”.
As to `Nc1nc(N)c2nc(-c3ccccc3)c(N)nc2n1`, in experiment [1], the period change is 0.185 h (inactive). Moreover, in experiment [2], the inhibition is -2% (inactive). Further, in experiment [3], the fluorescence ratio (interference) was 1 (inactive). In addition, the compound was called inactive in experiment [4].
On to `NS(=O)(=O)c1cc2c(cc1C(F)(F)F)NC(Cc1ccccc1)NS2(=O)=O` (stereo not given), for which the inclusion score in experiment [5] turned out to be 2.
`CCCNC(C)C(=O)Nc1ccccc1C` (stereo not given) had an inclusion score in experiment [5] of 2. The period change in experiment [1] is -0.13 h (inactive). In addition, in experiment [2], the inhibition is -1% (inactive). Moreover, the fluorescence ratio (interference) in experiment [3] was 1 (inactive). Further, the call in experiment [4] was inactive.
The matching figures for `CC[N+](C)(C)c1cccc(O)c1`: 2, 0.07 h (inactive), -3% (inactive), 1 (inactive) and “inactive”.
For the compound `CN(C)CCCN1c2ccccc2Sc2ccc(Cl)cc21`, the period change in experiment [1] is -0.035 h (inactive). Moreover, the inhibition in experiment [2] was -2% (inactive). Also, in experiment [3], the fluorescence ratio (interference) was 1 (inactive). For the same compound, the compound was called inactive in experiment [4].
With `CN(C)C(=O)Oc1ccc[n+](C)c1`, the inclusion score in experiment [5] is 2. In addition, the period change in experiment [1] is 0.015 h (inactive). In experiment [6], the parasite load remaining is 46.4% (inactive) and 38.1% (inactive) and 33.2% (inactive); the viability – broadly, a read-out of living cells in per cent, often relative to untreated cells – was 90.6% and 93.2% and 82.1%. Moreover, the inhibition in experiment [2] is -1% (inactive). The fluorescence ratio (interference) in experiment [3] was 1 (inactive). Besides, the outcome in experiment [4] was inactive.
In the case of `CN(C)CCC[C@@]1(c2ccc(F)cc2)OCc2cc(C#N)ccc21`, in experiment [6], the parasite load remaining was 78.9% (inactive) and 44.8% (inactive); the viability is 63.5% and 102%.
As for `CCOC(=O)[C@H](CCc1ccccc1)N[C@@H](C)C(=O)N1Cc2ccccc2C[C@H]1C(=O)O`, the inclusion score in experiment [5] stood at 2.5.
For the compound `Cc1nc2ccccn2c(=O)c1CCN1CCC(C(=O)c2ccc(F)cc2)CC1`, the period change in experiment [1] is -0.415 h (inactive). Further, the inhibition in experiment [2] was -3% (inactive). For the same compound, the fluorescence ratio (interference) in experiment [3] was 1 (inactive). In addition, in experiment [4], the result was inactive.
In turn, `CCN(CC)CCOC(=O)c1ccc(N)cc1` gave an inclusion score in experiment [5] of 1.5. Besides, the period change in experiment [1] is -0.065 h (inactive). The inhibition in experiment [2] was 0% (inactive). Moreover, in experiment [3], the fluorescence ratio (interference) is 1 (inactive). Besides, the compound was classed as inactive in experiment [4].
On to `NCC(=O)CCC(=O)O`, for which, in experiment [6], the parasite load remaining is 63.7% (inactive) and 161% (inactive) and 53.4% (inactive); the viability was 95.6% and 83.2% and 165%.
As to `CC(CN1c2ccccc2Sc2ccccc21)N(C)C` (stereo not given), the period change in experiment [1] is 0.14 h (inactive). Besides, the inhibition in experiment [2] was -2% (inactive). In addition, the fluorescence ratio (interference) in experiment [3] was 1 (inactive). Further, the compound was called inactive in experiment [4].
Take `CC(N=C(NC#N)Nc1ccncc1)C(C)(C)C` (stereo not given): in experiment [1], the period change was 0.07 h (inactive). In addition, the inhibition in experiment [2] was -5% (inactive). Further, the fluorescence ratio (interference) in experiment [3] was 1 (inactive). The result in experiment [4] was inactive.
Regarding `CCCNC(=O)NS(=O)(=O)c1ccc(Cl)cc1`, in experiment [5], the inclusion score is 2. In addition, in experiment [1], the period change is 0.055 h (inactive). Besides, the inhibition in experiment [2] was -1% (inactive). In addition, in experiment [3], the fluorescence ratio (interference) is 1 (inactive). Moreover, the compound was classed as inactive in experiment [4].
In the case of `Nc1ccc(S(=O)(=O)c2ccc(N)cc2)cc1`, the inclusion score in experiment [5] was 2.
